According to PubChem BioAssay AID743361 (Molecular Libraries Program, Specialized Chemistry Center, …, 2014):
Values without a mark were called inactive. The source made the active and inactive calls. How the calls were made is not given here.

Assay: Rhodamine 123 quenching counterscreen activity, dose response, counter-screen for mtPTP inhibitor project, biochemical, dry powder samples, uHTS hits, fluorescence (AID 743361)
Conditions: Rhodamine 123 fluorescence quenching counterscreen, cell-free

Row | SMILES | IC50
1 | COc1ccc(Cl)cc1C(=O)Nc1ccc(N2CCCCC2)cc1 | > 100 µM
2 | O=C(Nc1ccc(Cl)cc1)c1cc(-c2ccccc2)on1 | > 100 µM
3 | CCCc1cc(C(=O)Nc2ccc(Br)cc2)no1 | > 100 µM
4 | O=C(Nc1ccc(Br)cc1)c1cc(C2CC2)on1 | > 100 µM
5 | CN1CCN(c2ccc(Cl)cc2NC(=O)/C=C/c2cccc(F)c2)CC1 | > 100 µM
6 | CC1(C)CCN(CCCC(=O)c2ccc(Br)cc2)CC1 | > 100 µM
7 | CC1CCN(CCCC(=O)c2ccc(Br)cc2)CC1 | > 100 µM
8 | CN1CCN(CCc2ccc(NS(=O)(=O)c3cccc(Cl)c3)cc2)CC1 | > 100 µM
9 | Cc1cc(NC(=O)c2ccc(-n3cnnc3)cc2)no1 | > 100 µM
10 | COc1ccc(NC(=O)c2cc(-c3ccc(Cl)cc3)on2)cc1Cl | > 100 µM
11 | COc1ccc(Cl)c(C(=O)Nc2ccc(CN3CCOCC3)cc2)c1 | > 100 µM
12 | CCN(C(=O)c1cc(Cl)ccc1OC)c1ccccc1 | > 100 µM
13 | O=C(Nc1ccccc1C(F)(F)F)c1cc(-c2ccccc2)on1 | > 100 µM
14 | CN1CCN(CCc2ccc(NS(=O)(=O)c3ccc(F)c(Cl)c3)cc2)CC1 | > 100 µM
15 | COc1ccc(Cl)cc1C(=O)Nc1ccc(CN2CCNCC2)cc1 | > 100 µM
16 | O=C(Nc1cc(Cl)cc(Cl)c1)c1cc(-c2cccc(O)c2)on1 | > 100 µM

Row | SMILES | IC50
17 | CN1CCN(c2ccc(NC(=O)c3cccc(OCc4ccccc4)c3)cc2)CC1 | > 100 µM
18 | CCc1ccccc1NC(=O)c1cc(-c2ccccc2)on1 | > 100 µM
19 | COc1ccc(Cl)cc1S(=O)(=O)Nc1ccc(CCN2CCCCC2)cc1 | > 100 µM
20 | O=C(Nc1cccc(Cl)c1)c1cc(-c2cccc(O)c2)on1 | > 100 µM
21 | O=C(Nc1ccc(OCc2ccccc2)c(Cl)c1)c1cc(-c2cccc(O)c2)on1 | > 100 µM
22 | Cc1c(Cl)cccc1NC(=O)c1cc(-c2cccc(O)c2)on1 | > 100 µM
23 | CCCc1cc(C(=O)Nc2c(F)cc(F)cc2Br)no1 | > 100 µM
24 | CN1CCN(Cc2ccc(NS(=O)(=O)c3cc(Cl)cc(Cl)c3)cc2)CC1 | > 100 µM
25 | COc1ccc(Cl)cc1C(=O)Nc1cccc(CN2CCN(C(=O)OC(C)(C)C)CC2)c1 | 73.5 µM (active)
26 | COc1ccc(Cl)cc1C(=O)Nc1ccc(CCN2CCOCC2)cc1 | > 100 µM
27 | O=C(Nc1cccc(F)c1)c1cc(-c2cccc(O)c2)on1 | > 100 µM
28 | O=S(=O)(Nc1ccc(CN2CCCCC2)cc1)c1cc(Cl)cc(Cl)c1 | > 100 µM
29 | COc1ccc(Cl)cc1C(=O)Nc1ccc(CCN2CCCCC2)cc1 | > 100 µM
30 | COc1ccc(/C=C/C(=O)Nc2cccc(Cl)c2)cc1O | > 100 µM
31 | O=C(Nc1ccc(F)cc1F)c1cc(-c2ccccc2)on1 | > 100 µM
